Seven compounds from PubChem BioAssay (NCATS) can be followed below.

For experiment [1], the target named is Lysosomal acid glucosylceramidase (Homo sapiens) (UniProt P04062). Briefly: Glucocerebrosidase-p2 (AID 348; in the data active means potency below about 10 µM; further: potency means the concentration at half of the fitted maximal effect). Particulars: purified GBA, blue fluorogenic substrate, 40 min. The procedure, abridged: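 Compounds titrated from 0.6 nM upwards against 0.2 nM enzyme in pH 5.9 citric acid/KH2PO4, taurocholate, tween-20; blue fluorogenic substrate 80 uM, 40 min room temperature, stopped and read Ex 365/Em 440 for AC50.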

Experiment [2] in a line: AP1 Signaling Pathway (AID 357).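 Further: ME-180 reporter cells stimulated with EGF at its EC50 level; on the % scale 0 is the no-effect control and ±100 the full control effect.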 Particulars: ME-180 AP-1-bla reporter, EGF-induced, beta-lactamase ratio, 5 h; at 7.69 µM (top of the series) unless noted. The gist of the method: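 AP-1-bla ME-180 cells, Opti-MEM + 0.5% dialyzed FBS, plated overnight 37 °C. Cpd titration + EC50 EGF, 5 h 37 °C. CCF4 2.5 h RT; ex 405, em 460/530 ratio → %activity, AC50.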
Experiment [3] concerns the target Cytochrome P450 1A2 (Homo sapiens) (UniProt P05177). The experiment is described as follows: p450-cyp1a2 (AID 410; calls by dose curve; further: potency means the concentration at half of the fitted maximal effect). Particulars: recombinant CYP1A2, luciferin-ME demethylation, luminescence; series mostly up to 57 µM. The gist of the method:
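Inhibition was calculated relative to 57 uM furafylline (full inhibition). The reaction used human CYP1A2 at 20nM with Luciferin-ME at its Km, 100uM, driven by an NADPH-regenerating system for 60 min at room temperature.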

The nature of experiment [4]: NFAT Signaling Pathway (AID 444).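 Further: carbachol stimulus at about its EC50 of 1 µM final; on the % scale 0 is the no-effect control and ±100 the full control effect.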 Particulars: Jurkat NFAT-bla M1, carbachol, beta-lactamase ratio, 5 h; at 7.69 µM (top of the series) unless noted. The procedure, abridged: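 Jurkat cells carrying an NFAT-driven β-lactamase reporter and co-transfected muscarinic M1 receptor were treated with compound plus carbachol (1 uM final, an EC50 level) for 5 h at 37 °C. CCF4 loading followed for 1 h at RT; 460/530 nm ratio gave %activity.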

A short description of experiment [5]: Stat Signaling Pathway (AID 446).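 Further: ME-180 cervical cancer cells given 40 pM IL-6 alongside compound; SIE-controlled beta-lactamase reporter measured as 460/530 nm FRET emission ratio; on the % scale 0 is the no-effect control and ±100 the full control effect.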 Particulars: ME-180 SIE beta-lactamase reporter, IL-6 stimulated, 5 h; at 7.69 µM (top of the series) unless noted. The procedure, abridged:
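Reporter line: ME-180 cervical carcinoma, SIE-beta-lactamase. Treatment: compound with 40 pM IL-6, 5 hrs, 37 C, in low-serum OPTI-MEM with 10 mM HEPES pH 7.3. Detection: 460/530 nm fluorescence.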

For experiment [6], the target named is Glucocorticoid receptor (Homo sapiens) (UniProt P04150). The experiment is described as follows: GR-EFC Redistribution (AID 451; calls by dose curve; further: potency means the concentration at half of the fitted maximal effect). Particulars: CHO-K1 GR-EFC translocation, beta-gal luminescence, 2 h. The gist of the method:
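CHO-K1 cells stably expressing nuclear-localized β-gal enzyme acceptor and GR fused C-terminally to the enzyme donor fragment; ligand-driven nuclear translocation restores β-gal by complementation. Compounds titrated up to 46 uM final, 2 h at 37 °C; luminescence read.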

The target of experiment [7] is Mitogen-activated protein kinase 10 (Mus musculus) (UniProt Q61831). The experiment is described as follows: JNK3 AlphaScreen Assay (AID 530).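 Further: kinase came from lysate of stimulated human HepG2 cells; signal reports phosphorylation of biotinylated GST-cJun 1-79 at Ser73 with 10 µM ATP; on the % scale 0 is the no-effect control and ±100 the full control effect.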 Particulars: JNK3 lysate, c-Jun phosphorylation; series mostly up to 57.1 µM. The procedure, abridged:
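JNK3 came from HepG2 lysates pre-activated with IL-1beta and TNF-alpha and phosphorylated biotinylated GST-cJun (1-79) at 10 uM ATP, pH 7.6, room temperature. Compounds were titrated. AlphaScreen signal used anti-phospho-cJun (Ser73) antibody.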
In general terms: Alpha assays give light when donor and acceptor beads are brought close together.

Experiment [8] addresses 3',5'-cyclic-AMP phosphodiesterase 4B (Homo sapiens) (UniProt Q07343). Briefly: qHTS Assay for Inhibitors of PDE-IV (AID 607; active means well fitted activation curve with a large enough effect in the main read-out, with a control signal flat, not every such curve was filed as active; further: % of control where 0% means no effect). To be noted: HEK293 ACTOne CNG channel cells, membrane potential fluorescence; series mostly up to 22.9 µM. The gist of the method: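 Cell-based read-out of cAMP via a modified cyclic nucleotide-gated channel and membrane potential dye (535/590 nm) in HEK293 cells expressing PDE4 endogenously. Compounds tested up to 22.9 uM final; 100 uM RO 20-1724 reference.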
A general note: qHTS replaces the single test concentration by a dilution series.

Experiment [9] addresses Cytochrome P450 3A4 (Homo sapiens) (UniProt P08684). The experiment is described as follows: qHTS Assay for Activators of Cytochrome P450 3A4 (AID 885; active means well fitted curve in the direction sought with a large enough effect; an effect the other way counts as inactive or inconclusive; further: nearly all actives have a fitted effect of over 65% in size). Particulars: recombinant CYP3A4, Luciferin-PPXE luminescence, 60 min; series mostly up to 57.1 µM. The procedure, abridged:
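Signal was normalized against complete inhibition by 57 uM ketoconazole. The reaction used 20nM CYP3A4 with 25uM Luciferin-PPXE, 10-min compound preincubation and a 60-min NADPH-supported step at RT.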

The nature of experiment [10]: qHTS Assay for Lipid Storage Modulators (AID 1519; calls by dose curve). Particulars: Drosophila S3 cells, BODIPY lipid droplet/cell ratio, laser cytometry, cells loaded with oleic acid; for activity change, negative = inhibition: at 57.5 µM (top of the series). The procedure, abridged:
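Cells seeded at 5,000 per well were treated with compounds over a concentration series and loaded with oleic acid (400 uM, as added). Lipid droplet fluorescence (488 nm excitation, 500-530 nm channel) was read by laser-scanning cytometry and normalized to 20 uM Triacsin C.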

Experiment [11] can be described thus: Primary qHTS for small molecule stabilizers of the endoplasmic reticulum resident proteome: Secreted ER Calcium Modulated Protein (SERCaMP) assay (AID 1508630; active means well fitted curve in the direction sought with a large enough effect; an effect the other way counts as inactive or inconclusive; further: on the % scale 0 is the no-effect control and ±100 the full control effect). To be noted: SH-SY5Y GLuc-SERCaMP (Gaussia luciferase released on ER calcium loss) secretion, thapsigargin, luminescence; series mostly up to 38.4 µM. The procedure, abridged: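 GLuc-SERCaMP-expressing SH-SY5Y cells, pretreated 16 h with compound, are challenged with thapsigargin to empty ER calcium stores; after 4 h, coelenterazine is added directly to the medium and luminescence is imaged.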

Experiment [12] deals with Cytochrome P450 2D6 (Homo sapiens) (UniProt P10635). The experiment is described as follows: qHTS Assay for Inhibitors and Substrates of Cytochrome P450 2D6 (AID 891; active means well fitted curve in the direction sought with a large enough effect; an effect the other way counts as inactive or inconclusive;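 further: luciferin methyl ether substrate demethylated by CYP2D6 with NADPH regeneration; on the % scale 0 is the no-effect control and ±100 the full control effect; nearly all actives have a fitted effect of over 60% in size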). To be noted: recombinant CYP2D6, luciferin-ME EGE luminescence; series mostly up to 57.1 µM. The procedure, abridged:
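Human CYP2D6 (5 nM) with 30 uM Luciferin-ME EGE (at Km) in 100 mM KPO4, compound preincubated 10 min, then NADPH regeneration system for 60 min at room temperature. Luciferin read by luminescence; normalized to 1.43 uM quinidine.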

Where [13] appears, read: measured here: cell count channel max response.
Where [14] appears, read: measured here: lipid channel max response.

SMILES strings stand for the structures. Records with an inconclusive call do not appear. The source made the active and inactive calls. Unless noted, the call rests on the fitted dose curve; in most records, active means well fitted curve in either direction with a large enough effect (not every such curve was filed as active); inconclusive means small, poorly fitted or top-dose-only effect, or another doubt; inactive means flat fitted curve, though single readings scatter.

Sequence of Glucocorticoid receptor (Homo sapiens) (P04150 whole entry, looked up, the tested form may be a part): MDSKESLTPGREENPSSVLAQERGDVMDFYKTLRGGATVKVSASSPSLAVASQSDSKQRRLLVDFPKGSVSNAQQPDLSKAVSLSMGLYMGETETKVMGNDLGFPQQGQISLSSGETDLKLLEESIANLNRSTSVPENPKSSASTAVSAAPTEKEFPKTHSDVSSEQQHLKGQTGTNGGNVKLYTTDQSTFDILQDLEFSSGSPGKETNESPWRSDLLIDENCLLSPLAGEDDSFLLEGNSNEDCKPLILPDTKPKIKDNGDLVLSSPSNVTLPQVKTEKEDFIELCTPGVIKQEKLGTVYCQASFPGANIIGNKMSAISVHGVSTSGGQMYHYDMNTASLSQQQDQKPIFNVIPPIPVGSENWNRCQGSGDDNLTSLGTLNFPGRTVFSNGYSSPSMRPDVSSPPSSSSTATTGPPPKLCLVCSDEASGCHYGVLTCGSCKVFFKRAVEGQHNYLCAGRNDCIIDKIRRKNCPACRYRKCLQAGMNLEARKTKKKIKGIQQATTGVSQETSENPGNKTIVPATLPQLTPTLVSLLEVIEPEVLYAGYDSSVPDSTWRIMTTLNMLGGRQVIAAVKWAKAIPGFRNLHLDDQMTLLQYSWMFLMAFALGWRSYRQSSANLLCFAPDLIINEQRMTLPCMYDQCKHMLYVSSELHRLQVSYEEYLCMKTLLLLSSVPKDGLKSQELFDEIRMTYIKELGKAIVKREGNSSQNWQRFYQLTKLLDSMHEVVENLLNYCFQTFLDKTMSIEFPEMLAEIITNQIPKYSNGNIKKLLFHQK
Sequence of Cytochrome P450 1A2 (Homo sapiens) (P05177 whole entry, looked up): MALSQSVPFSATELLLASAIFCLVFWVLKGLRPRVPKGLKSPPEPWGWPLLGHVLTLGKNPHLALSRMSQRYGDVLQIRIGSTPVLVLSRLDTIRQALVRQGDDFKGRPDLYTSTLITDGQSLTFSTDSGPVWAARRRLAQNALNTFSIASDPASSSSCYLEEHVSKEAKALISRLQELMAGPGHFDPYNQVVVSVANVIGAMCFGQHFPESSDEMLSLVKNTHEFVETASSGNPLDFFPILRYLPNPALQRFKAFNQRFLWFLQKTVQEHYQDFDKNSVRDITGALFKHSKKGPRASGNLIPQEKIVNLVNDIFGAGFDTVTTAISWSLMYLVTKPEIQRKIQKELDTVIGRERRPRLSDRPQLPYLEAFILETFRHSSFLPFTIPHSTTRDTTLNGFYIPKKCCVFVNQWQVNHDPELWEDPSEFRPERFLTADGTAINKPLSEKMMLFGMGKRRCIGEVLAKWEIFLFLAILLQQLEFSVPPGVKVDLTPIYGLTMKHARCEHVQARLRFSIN
Sequence of Cytochrome P450 3A4 (Homo sapiens) (P08684 whole entry, looked up): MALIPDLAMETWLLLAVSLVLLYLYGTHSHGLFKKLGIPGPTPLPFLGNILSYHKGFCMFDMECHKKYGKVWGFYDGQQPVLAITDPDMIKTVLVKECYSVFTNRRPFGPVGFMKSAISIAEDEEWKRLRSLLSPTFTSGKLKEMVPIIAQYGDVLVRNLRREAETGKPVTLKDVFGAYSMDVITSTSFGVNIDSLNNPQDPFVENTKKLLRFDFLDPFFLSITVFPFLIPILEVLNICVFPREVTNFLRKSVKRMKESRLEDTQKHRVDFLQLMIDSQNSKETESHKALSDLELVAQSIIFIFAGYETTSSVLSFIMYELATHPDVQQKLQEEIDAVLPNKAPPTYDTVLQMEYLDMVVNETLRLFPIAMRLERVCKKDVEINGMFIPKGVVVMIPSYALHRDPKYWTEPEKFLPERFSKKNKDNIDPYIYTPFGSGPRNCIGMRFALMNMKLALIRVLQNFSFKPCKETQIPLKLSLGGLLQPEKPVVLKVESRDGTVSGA
Sequence of 3',5'-cyclic-AMP phosphodiesterase 4B (Homo sapiens) (Q07343 whole entry, looked up): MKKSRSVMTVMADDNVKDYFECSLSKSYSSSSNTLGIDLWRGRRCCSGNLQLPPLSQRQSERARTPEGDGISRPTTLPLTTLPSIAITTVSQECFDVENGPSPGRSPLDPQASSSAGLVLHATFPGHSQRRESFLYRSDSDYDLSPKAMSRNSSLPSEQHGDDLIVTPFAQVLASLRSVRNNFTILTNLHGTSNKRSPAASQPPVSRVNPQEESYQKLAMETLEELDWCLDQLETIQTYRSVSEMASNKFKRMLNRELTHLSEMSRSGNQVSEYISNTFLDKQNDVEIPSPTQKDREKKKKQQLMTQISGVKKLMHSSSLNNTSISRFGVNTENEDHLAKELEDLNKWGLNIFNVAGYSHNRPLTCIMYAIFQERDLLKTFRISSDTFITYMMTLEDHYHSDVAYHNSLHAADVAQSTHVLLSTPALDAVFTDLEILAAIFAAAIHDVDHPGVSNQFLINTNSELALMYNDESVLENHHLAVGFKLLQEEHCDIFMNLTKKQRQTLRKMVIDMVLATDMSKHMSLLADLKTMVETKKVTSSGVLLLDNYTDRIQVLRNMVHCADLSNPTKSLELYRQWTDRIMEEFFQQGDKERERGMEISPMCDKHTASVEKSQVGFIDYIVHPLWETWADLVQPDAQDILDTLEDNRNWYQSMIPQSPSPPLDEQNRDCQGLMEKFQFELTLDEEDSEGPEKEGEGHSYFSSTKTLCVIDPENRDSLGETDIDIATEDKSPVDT
Sequence of Lysosomal acid glucosylceramidase (Homo sapiens) (P04062 whole entry, looked up): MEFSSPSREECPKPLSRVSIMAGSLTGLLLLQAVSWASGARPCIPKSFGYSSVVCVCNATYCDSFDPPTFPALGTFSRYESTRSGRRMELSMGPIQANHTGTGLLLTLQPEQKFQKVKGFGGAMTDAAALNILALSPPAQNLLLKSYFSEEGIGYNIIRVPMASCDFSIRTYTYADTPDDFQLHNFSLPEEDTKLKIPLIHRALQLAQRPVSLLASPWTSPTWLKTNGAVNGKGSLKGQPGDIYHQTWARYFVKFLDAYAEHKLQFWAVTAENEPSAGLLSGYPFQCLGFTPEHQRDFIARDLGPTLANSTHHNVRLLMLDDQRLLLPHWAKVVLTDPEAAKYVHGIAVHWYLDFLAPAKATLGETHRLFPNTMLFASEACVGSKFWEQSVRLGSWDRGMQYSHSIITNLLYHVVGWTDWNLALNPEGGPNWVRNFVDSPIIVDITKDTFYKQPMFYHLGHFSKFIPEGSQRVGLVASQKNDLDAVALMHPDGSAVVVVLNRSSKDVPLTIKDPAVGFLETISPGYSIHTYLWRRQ
Sequence of Cytochrome P450 2D6 (Homo sapiens) (P10635 whole entry, looked up): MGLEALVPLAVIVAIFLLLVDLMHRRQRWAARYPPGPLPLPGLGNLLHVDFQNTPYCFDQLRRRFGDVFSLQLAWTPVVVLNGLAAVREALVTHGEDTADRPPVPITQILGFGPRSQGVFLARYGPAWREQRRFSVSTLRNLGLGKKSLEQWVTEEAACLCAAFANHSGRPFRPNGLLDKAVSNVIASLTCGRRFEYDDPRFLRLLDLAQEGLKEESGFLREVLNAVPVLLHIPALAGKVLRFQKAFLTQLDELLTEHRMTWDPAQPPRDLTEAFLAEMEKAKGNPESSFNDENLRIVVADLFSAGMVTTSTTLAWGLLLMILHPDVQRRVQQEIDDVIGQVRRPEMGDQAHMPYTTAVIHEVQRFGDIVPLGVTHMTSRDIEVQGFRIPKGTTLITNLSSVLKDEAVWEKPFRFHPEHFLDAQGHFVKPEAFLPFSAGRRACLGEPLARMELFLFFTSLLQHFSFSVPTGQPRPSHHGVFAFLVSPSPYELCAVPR

Consider `O=C(Nc1cccc(F)c1)N1CC[C@@]2(CCCN(C(=O)c3ccco3)C2)C1`, for which the Potency in experiment [1] is > 11.4 µM (inactive); in [3], 25.1 µM (active); in [6] it was > 46 µM (inactive). Moreover, the results for the activity change, negative = inhibition in experiment [2], in experiment [4] and in experiment [10] were 1.78% (inactive), -0.255% (inactive) and 0.339% (inactive), respectively. Further, the activity, negative = inhibition in [5] was 8.88% (inactive). Also, the compound was called inactive in experiment [7]. The Potency result in experiment [8], in experiment [9] and in experiment [11] was “inactive” throughout. The max response in [10] (setting [13]) is -5.34%; in experiment [10] (setting [14]), -1.46%.

For the compound `COCC(=O)N1CCC[C@@]2(CCN(Cc3ccc(C#N)cc3)C2)C1`, the Potency in experiment [1] is > 11.4 µM (inactive); in [6], > 46 µM (inactive). Also, the values for the activity change, negative = inhibition in experiment [2], in [4] and in experiment [10] were -13.6% (inactive), 4.93% (inactive) and 5.07% (inactive), respectively. In addition, the Potency entry in [3], in [8], in [9] and in [11] was “inactive” throughout. For the same compound, the activity, negative = inhibition in [5] is 5.14% (inactive). In addition, the compound was called inactive in [7]. In addition, the max response in experiment [10] (setting [13]) amounted to 7.03%; in [10] (setting [14]) it was 15.9%.

As to `O=C(c1ccncc1)N1CCC[C@@]2(CCN(c3ncccn3)C2)C1`, the figures for the Potency in experiment [1] and in experiment [6] were > 11.4 µM (inactive) and > 46 µM (inactive), respectively. The activity change, negative = inhibition was 2.24% (inactive) in [2], 20.3% (inactive) in [4] and 3.78% (inactive) in experiment [10]. For the same compound, the Potency result in experiment [3], in experiment [8], in experiment [9] and in experiment [11] was “inactive” each time. In experiment [5], the activity, negative = inhibition was 1.34% (inactive). The call in experiment [7] was inactive. Moreover, the values for the max response in experiment [10] (setting [13]) and in [10] (setting [14]) were 21.2% and 24.4%, respectively.

`COC(=O)N1CCC[C@@]2(CCN(c3ccncc3)C2)C1`: the Potency is > 11.4 µM (inactive) in [1] and > 46 µM (inactive) in experiment [6]. The activity change, negative = inhibition in experiment [2] was -7.07% (inactive); in [4] it was -14.4% (inactive); in experiment [10] it was 4.92% (inactive). Also, the Potency entry in experiment [3], in [8], in [9], in experiment [12] and in [11] was “inactive” in each case. The activity, negative = inhibition in experiment [5] is -2.36% (inactive). Besides, the result in [7] was inactive. The max response in experiment [10] (setting [13]) was 18.5%; in experiment [10] (setting [14]), 26.2%.

Regarding `COc1ccc(C(=O)N2CCC[C@@]3(CCN(C(=O)Nc4ccccc4)C3)C2)cc1`, the Potency in [1] was > 11.4 µM (inactive); in experiment [3] it was 15.8 µM (active); in experiment [6], > 46 µM (inactive). The activity change, negative = inhibition in experiment [2] was -19.4% (inactive); in [4], 12.1% (inactive); in experiment [10] it was 10.7% (inactive). Moreover, in [5], the activity, negative = inhibition is -4.43% (inactive). In addition, the outcome in [7] was inactive. Also, the Potency entry in experiment [8], in [9] and in [11] was “inactive” each time. The figures for the max response in [10] (setting [13]) and in experiment [10] (setting [14]) were 8.67% and 24.1%, respectively.

For the compound `O=C(c1csnn1)N1CCC[C@@]2(CCN(c3ccccn3)C2)C1`, the Potency was > 11.4 µM (inactive) in [1] and > 46 µM (inactive) in experiment [6]. Moreover, the activity change, negative = inhibition in experiment [2] is -10.6% (inactive); in [4], -7.38% (inactive); in experiment [10], 3.43% (inactive). Besides, the Potency entry in experiment [3], in experiment [8], in [9] and in experiment [11] was “inactive” in each case. In addition, the activity, negative = inhibition in experiment [5] is 8.47% (inactive). In experiment [7], the compound was classed as inactive. Also, the max response in experiment [10] (setting [13]) was found to be 4.63%; in [10] (setting [14]), 10.9%.

Turning to `O=C(Nc1ccccc1)N1CCCC2(CCN(C(=O)c3ccco3)CC2)C1`, the Potency in experiment [1] is > 11.4 µM (inactive); in experiment [3], 20 µM (active); in [6], > 46 µM (inactive). The figures for the activity change, negative = inhibition in experiment [2], in experiment [4] and in experiment [10] were -8.89% (inactive), -7.1% (inactive) and 4.55% (inactive), respectively. Moreover, the activity, negative = inhibition in experiment [5] was -4.1% (inactive). In addition, the compound was called inactive in [7]. The Potency result in experiment [8], in [9] and in experiment [11] was “inactive” in each case. The max response was found to be 12% in experiment [10] (setting [13]) and 20.3% in [10] (setting [14]).
